Source: PubChem BioAssay AID651734 (Southern Research Specialized Biocontainment Screening …, 2012)
Results with a measured potency or affinity are listed apart. Activity calls are given as the source filed them. No rule for the calls is given here.

Test: VEEV TC-83 cytopathic effect inhibition, confirmation, cell-based, TC-83 strain, set 7 (AID 651734)
Conditions: VEEV TC-83 infected cells; series mostly up to 50 µM

Question: Which outcome does the source give for COc1ccc(CNc2nc(=O)c3cccnc3s2)cc1 here?
Answer: inactive

Question: Which outcome does the source give for CCN1CCN(Cc2nc3ccc(-c4ccccn4)cc3c(=O)n2-c2ccccc2)CC1 here?
Answer: inactive

Question: For CCN1CCN(C2c3ncccc3C(=O)N2c2ccccc2)CC1 (centres undefined), which outcome is on record?
Answer: inactive

Question: Which outcome does the source give for COc1ccc(Nc2nc(=O)c3cccnc3s2)cc1 here?
Answer: inactive
